Experiment [1] is described as follows: qHTS for Activators of Parkin Expression: LOPAC Validation Assay (NLuc Reporter) (AID 720572;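 note: 0% = DMSO and 100% = positive control compound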). The gist of the method:
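Cells harboring the Parkin-promoter coincidence reporter were treated for 24 h at seven concentrations. NLuc output was measured sequentially after the FLuc channel and scaled between DMSO and positive control values.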
(In general: In qHTS, concentration-response curves come from the screen itself.)

Experiment [2] is described as follows: qHTS for Activators of Parkin Expression: LOPAC Validation Assay (FLuc Reporter) (AID 720573; note: potency is the fitted concentration of half-maximal effect). The essentials: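 Neuronal cell line stably expressing FLuc/NLuc coincidence reporter under the Parkin promoter, 1,500 cells/well, dosed 24 h after seeding in 7-point series for 24 h at 37 C. FLuc luminescence read; normalized to DMSO and positive control (100%).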

The target of experiment [3] is T1, Hexokinase-4 (Homo sapiens) + Glucokinase regulatory protein (Homo sapiens) (UniProt P35557+Q14397). Kind of experiment: qHTS assay for inhibitors of recombinant human GCK-GKRP interaction: Diaphorase-coupled assay (AID 743205). The gist of the method: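 Compounds pre-incubated 20 min with substrate, then 10 nM GST-GCK with 10 nM FLAG-GKRP added. GCK activity coupled via G6PDH and diaphorase to resorufin (5 mM glucose, 0.4 mM ATP, 0.15 mM NADP+, pH 7.6), read kinetically over 30 minutes at Ex 525/Em 590 nm.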

For experiment [4], the target named is T1, Hexokinase-4 (Homo sapiens) + Glucokinase regulatory protein (Homo sapiens). Kind of experiment: qHTS assay for inhibitors of recombinant human GCK-GKRP interaction: ADP-Glo assay (AID 743206).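 Note: plate controls were DMSO plus enzyme for no effect and no enzyme for full effect.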 The essentials:
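Pin-transferred compounds meet a 15 nM GST-GCK/15 nM FLAG-GKRP/2 uM S6P mix (dispense concentrations). ATP is then added to 0.4 mM final with 5 mM glucose, and the reaction runs 60 min at room temperature. ADP is quantified luminescently.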

The nature of experiment [5]: qHTS Assay for Identifying Gametocytocidal Compounds (AID 743244).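 For max response: % is set by controls: 0 for no effect and ±100 for the full control effect; actives lower the fluorescent signal which means gametocytes are killed.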 Note: potency is the fitted concentration of half-maximal effect. The settings on record: P. falciparum 3D7 stage III-V gametocytes, alamarBlue, 72 h; max response: stronger effect = lower value. The gist of the method:
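Viability read-out was resazurin reduction (alamarBlue, 24 h) measured at Ex 525/Em 598 nm. Beforehand, late-stage (III-V) 3D7 P. falciparum gametocytes at 20,000 cells/well were incubated with compound 72 h at 37C under 5% CO2.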

Experiment [6] is described as follows: qHTS assay for measurement of the activity of small molecule inhibitors on Zika virus induced Caspase-3 activity in human iPSC derived neural progenitor cells (hNPCs) (AID 1224857). Note: nearly all actives have a fitted effect of over 65% in size. Note: potency is the fitted concentration of half-maximal effect. The essentials: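 Percent inhibition of virus-induced caspase-3/7 luminescence (Caspase-Glo), scaled between uninfected cells and Zika-infected cells. hNPCs received compound 1 hr before ZIKV at 2 FFU/cell, with 6 hours infection at 37 C.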

The target of experiment [7] is T1, Hexokinase-4 (Homo sapiens) + Glucokinase regulatory protein (Homo sapiens). Kind of experiment: qHTS assay for inhibitors of recombinant human GCK-GKRP interaction: HTRF assay (AID 743207).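 Note: 0% = DMSO with GCK present and -100% = DMSO wells lacking GCK.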 The essentials:
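HTRF binding of 5 nM GST-GCK and 5 nM FLAG-GKRP with 2 uM S6P in pH 7.1 Hepes buffer (MgCl2, KCl, DTT, Tween 20, BSA). Anti-FLAG XL665 and anti-GST donor added, 60 min at room temperature; 665/615 nm read, normalized to with- and without-GCK controls.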

The nature of experiment [8]: qHTS assay for measurement of the activity of small molecule inhibitors on Zika virus induced Caspase-3 activity in human astrocytoma cells (AID 1224859).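 Note: plate controls were ZIKV-infected untreated cells for no effect and uninfected cells for full effect.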 The gist of the method:
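Luminescent caspase-3/7 read-out (30 min reagent, room temperature) in human SNB-19 cells infected 6 h with ZIKV (2 FFU/cell) after 1 h compound pre-incubation; Data were normalised to uninfected and infected wells.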

Experiment [9] can be described thus: qHTS assay for small molecule agonists of the antioxidant response element (ARE) signaling pathway measured by Nrf2-dependant transcriptional activity (AID 720636; active = well fitted curve in the direction sought with a large enough effect in the repeat runs; an effect the other way counts as inactive or inconclusive; note: potency is the fitted concentration of half-maximal effect). The gist of the method: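 Quantitative HTS format in HepG2 cells stably expressing an ARE-luciferase reporter; 16 hr compound treatment at 37 C, luciferase signal detected with ONE-Glo.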
A short description of experiment [10]: qHTS assay for small molecule antagonists of the retinoid-related orphan receptor gamma (ROR-gamma) signaling pathway - cell viability counter screen (AID 720652; active = well fitted curve in the direction sought with a large enough effect in the repeat runs; an effect the other way counts as inactive or inconclusive;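 note: CHO reporter cells with doxycycline-induced ROR-gamma expression; compound exposure lasted 16 hr before ATP read; % is set by controls: 0 for no effect and ±100 for the full control effect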). The essentials: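 Steps: seed CHO cells bearing TET-inducible ROR and ROR response element-luciferase; rest 5 hr at 37 C; add compound, then doxycycline; incubate 16 hr; add CellTiter-Glo and read luminescence as ATP-based viability.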

Experiment [11] can be described thus: qHTS assay for small molecule agonists of the antioxidant response element (ARE) signaling pathway measured by Nrf2-dependant transcriptional activity - cell viability counter screen (AID 720653; active = well fitted curve in the direction sought with a large enough effect in the repeat runs; an effect the other way counts as inactive or inconclusive; note: % is set by controls: 0 for no effect and ±100 for the full control effect). The settings on record: ARE-bla HepG2 viability, CellTiter-Glo ATP luminescence, 16 h; max response: stronger effect = lower value. The gist of the method:
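ARE-bla HepG2 cells (2,000/well) rested 5 hrs at 37C/5% CO2, then exposed to compounds in DMSO for 16 hrs. Viability was read in the same wells as intracellular ATP by luminescence, 30 min at room temperature after reagent addition.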

Experiment [12] is described as follows: qHTS assay for cell viability of HEK293 cells (AID 743288). Note: % is set by controls: 0 for no effect and ±100 for the full control effect; nearly all actives have a fitted effect of over 50% in size. The settings on record: ATP luminescence (CellTiter-Glo), 18 h; max response: stronger effect = lower value. The essentials:
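Steps: plate 2,000 parental HEK293 cells per well; incubate ≥5 h, 37 C; add compounds in DMSO; incubate 18 h, 37 C; add CellTiter-Glo; wait 30 min at room temperature; read luminescence.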

Experiment [13] is described as follows: qHTS assay for cell viability of the p53RE-bla HCT-116 cell line (AID 743292). Note: % is set by controls: 0 for no effect and ±100 for the full control effect; nearly all actives have a fitted effect of over 55% in size. The gist of the method: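 Viability of compound-treated p53RE-bla HCT-116 cells is taken from ATP-dependent luciferase luminescence. Treatment lasts 16 h at 37 C after a 5 h settling period; detection follows 30 min at room temperature.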
Experiment [14] in a line: qHTS profiling for inhibitors of Plasmodium falciparum (3D7) proliferation (AID 743322; call rule not given here;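 note: infected erythrocytes exposed to compound for 72 h before lysis; 100% = DMSO vehicle wells and 0% = 0.29 µM artemisinin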). The settings on record: P. falciparum 3D7 proliferation; at 28.7 µM (top of the series) unless noted. The gist of the method:
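Parasite DNA was quantified by SYBR Green I fluorescence (ex 485, em 535 nm) after overnight lysis in saponin/Triton buffer at room temperature. Cultures at 0.3% parasitemia and 2.5% hematocrit were first exposed to compound for 72 h at 37 C; signals were normalised to artemisinin (0.29 uM) and vehicle wells.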

Experiment [15] is described as follows: qHTS profiling for inhibitors of Plasmodium falciparum (DD2) proliferation (AID 743323; call rule not given here). The settings on record: lower = more inhibition; at 28.7 µM (top of the series) unless noted. The gist of the method:
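Parasite proliferation measured via DNA-dye fluorescence, as uninfected erythrocytes lack DNA. Cultures at 0.3% parasitemia and 2.5% hematocrit incubated 72 h with compound; signal scaled between vehicle and 0.29 uM artemisinin wells.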

Data on 13 molecules can be found in PubChem BioAssay (NCATS).

Molecules are shown by their SMILES. Values joined by “and” are separate entries in the source; they are usually repeats but may differ in a detail not shown here. Equal entries are not always repeated. Inconclusive results are not listed. Active and inactive are the calls of the source. Unless noted, calls come from the whole dose curve; as a rule, active = well fitted curve in the direction sought with a large enough effect; inconclusive = small, poorly fitted or top-dose-only effect, or another doubt; inactive = no such curve, though single readings can be large; an effect the other way counts as inactive or inconclusive.

T1 sequence (P35557 whole entry, looked up): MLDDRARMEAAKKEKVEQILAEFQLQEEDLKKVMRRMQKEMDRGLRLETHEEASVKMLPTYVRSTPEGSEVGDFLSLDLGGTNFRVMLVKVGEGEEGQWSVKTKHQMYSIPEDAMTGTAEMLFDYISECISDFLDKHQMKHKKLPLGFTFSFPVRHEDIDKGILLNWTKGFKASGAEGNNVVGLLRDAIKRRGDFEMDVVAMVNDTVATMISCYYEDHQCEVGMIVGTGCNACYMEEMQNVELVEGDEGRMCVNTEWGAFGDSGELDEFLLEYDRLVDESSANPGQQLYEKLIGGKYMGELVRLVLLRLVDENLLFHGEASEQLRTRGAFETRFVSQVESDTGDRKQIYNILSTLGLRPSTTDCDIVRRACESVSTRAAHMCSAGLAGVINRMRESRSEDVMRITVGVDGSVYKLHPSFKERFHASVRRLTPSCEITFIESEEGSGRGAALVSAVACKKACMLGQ
T1 sequence (Q14397 whole entry, looked up): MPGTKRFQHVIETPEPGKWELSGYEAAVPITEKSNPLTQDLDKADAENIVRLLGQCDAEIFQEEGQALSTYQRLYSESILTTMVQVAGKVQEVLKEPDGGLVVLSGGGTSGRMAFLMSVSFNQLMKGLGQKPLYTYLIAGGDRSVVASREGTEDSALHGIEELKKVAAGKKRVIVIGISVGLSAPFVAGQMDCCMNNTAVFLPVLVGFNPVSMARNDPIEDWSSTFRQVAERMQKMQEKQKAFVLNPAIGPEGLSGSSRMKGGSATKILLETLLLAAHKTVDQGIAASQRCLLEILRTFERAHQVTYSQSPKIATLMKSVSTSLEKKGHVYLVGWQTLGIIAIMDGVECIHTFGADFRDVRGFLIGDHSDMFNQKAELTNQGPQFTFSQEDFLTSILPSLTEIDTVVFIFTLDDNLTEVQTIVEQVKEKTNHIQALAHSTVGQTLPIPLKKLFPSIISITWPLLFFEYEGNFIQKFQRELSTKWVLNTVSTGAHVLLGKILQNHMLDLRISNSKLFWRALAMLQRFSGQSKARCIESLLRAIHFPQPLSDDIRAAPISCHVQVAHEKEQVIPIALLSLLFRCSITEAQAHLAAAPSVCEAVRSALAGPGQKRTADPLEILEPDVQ

Consider `O=C(O)c1cc([N+](=O)[O-])ccc1NCCCc1ccccc1`, for which the Potency result in [1], in experiment [2] and in experiment [4] was “inactive” in each case. Moreover, the outcome in experiment [3] was inactive. The max response in experiment [5] was 5.5% (inactive). The Potency in experiment [6] is 10 µM (active).

For `CCCCCCCCCCCCCCCCCC(=O)OC(CC(=O)O)C[N+](C)(C)C` (stereo not given), the Potency result in [1], in [2], in experiment [4], in experiment [7], in [6] and in experiment [8] was “inactive” each time. Moreover, the max response in experiment [5] was -2.89% (inactive).

`COc1cccc(C(=O)NCCN2CCN(c3ccc(Cl)cc3)CC2)c1`: the Potency result in experiment [1], in experiment [2], in experiment [4] and in [6] was “inactive” throughout. Also, in experiment [5], the max response was 13.6% (inactive).

On to `COC1=C(OC)C(=O)c2ccccc2C1=O`, for which the Potency result in experiment [1], in experiment [2], in experiment [4], in [7], in experiment [6] and in experiment [8] was “inactive” each time. The Potency in experiment [5] was 3.98 µM (active).

Consider `Nc1nc2ccc([N+](=O)[O-])cc2s1`, for which the Potency entry in [9], in [10] and in [13] was “inactive” in each case. Besides, the max response in experiment [11] was -4.37% (inactive); in experiment [12] it was 6.78% (inactive). Moreover, the Potency in [6] was 10 µM (active).

`O=C(/C=C/c1ccc(O)c(O)c1)OCCc1ccccc1`: the Potency entry in [1], in [4], in experiment [7], in experiment [6] and in experiment [8] was “inactive” each time. In addition, the outcome in experiment [3] was inactive.

As for `Cc1cc(NC(=O)Nc2ccc3c(ccn3C)c2)sn1`, the Potency entry in experiment [1], in [4] and in experiment [6] was “inactive” in each case. Besides, in experiment [2], the Potency was 5.8 µM (active). Moreover, the result in [3] was inactive. In experiment [5], the max response was 24.1% (inactive).

Consider `CN1CC(=O)N/C1=N/C(=O)Nc1cccc(Cl)c1`, for which the Potency result in experiment [1], in [2], in experiment [4] and in experiment [7] was “inactive” in each case. In addition, the result in [3] was inactive. The max response in experiment [5] was 11.6% (inactive) and 35.9% (inactive). In addition, in experiment [14], the remaining parasite growth % (stronger effect = lower value) was 102%. The activity, percent of control in [15] is 106%. Also, the Potency in experiment [6] was 11.2 µM (active).

For the molecule `O=c1cc(-c2ccccc2)oc2ccccc12`, the max response was -6.91% (inactive) and -11.5% (inactive) in experiment [11]; -12.4% (inactive) and -11.5% (inactive) in [12]. The Potency result in experiment [13] was “inactive”. Besides, the Potency in [6] was 35.5 µM (active).

For `O=C(Nc1ccccc1)c1cc([N+](=O)[O-])ccc1Cl`, the Potency result in [1], in experiment [2], in [4], in experiment [7], in [13] and in experiment [6] was “inactive” each time. Further, the Potency in [9] was 3.06 µM (active). For the same molecule, the results for the max response in experiment [11], in [5] and in experiment [12] were -18.4% (inactive), -5.62% (inactive) and -11.7% (inactive), respectively. In addition, the outcome in [3] was inactive.

For the molecule `NC(N)=NC(=O)c1nc(Cl)c(N2CCCCCC2)nc1N`, the Potency result in [2], in experiment [4], in experiment [6] and in [8] was “inactive” each time. Also, the result in experiment [3] was inactive. The Potency in experiment [5] is 0.891 µM (active).

For the molecule `Oc1cc2c(cc1O)CN(C(=S)NCCc1ccc(Cl)cc1)CCC2`, the Potency entry in experiment [2], in experiment [4], in [6] and in experiment [8] was “inactive” in each case. In experiment [3], the outcome was inactive.

As to `CC(C)NC[C@@H](O)c1ccc(O)c(O)c1`, the Potency result in [1], in [2], in experiment [4], in experiment [7] and in [6] was “inactive” throughout. Also, the result in experiment [3] was inactive. For the same molecule, the max response in experiment [5] was 19.2% (inactive).
